Data reported in the antibiotic and cytotoxicity screens of Wong et al. (2023).
In all, about 39,000 compounds went through this assay and about 1,500 (3.8%) were called active. Only a selection was taken, and actives are over-represented in it overall.

What follows are molecules tested on HSkMC (human skeletal muscle cells) (assay: cytotoxicity call (relative viability < 0.9)). Conditions: 10 µM.

Structure (SMILES) | cytotoxicity call
C[C@@H]1CCCCO[C@@H](CN(C)C(=O)Nc2ccccc2)[C@@H](C)CN([C@@H](C)CO)C(=O)c2cc(NC(=O)Nc3cccc4ccccc34)ccc2O1 | inactive
C=CCC[C@@H](Cc1ccc(F)cc1)C(=O)OC[C@H](Cc1c[nH]c2ccccc12)NC(=O)[C@H](CC=C)CC(=O)N(CCO)Cc1ccccc1 | inactive
CO[C@H]1CN(C)C(=O)c2ccc(NC(=O)Nc3ccc(Cl)cc3)cc2OC[C@@H](C)N(C(=O)Nc2c(C)noc2C)C[C@H]1C | inactive
Cc1ccc(S(=O)(=O)Nc2ccc3c(c2)C(=O)N([C@H](C)CO)C[C@@H](C)[C@H](CN(C)C(=O)Nc2ccc(F)cc2)OCCCC[C@@H](C)O3)cc1 | active
C[C@@H]1CCCCO[C@H](CN(C)Cc2ccc(Cl)c(Cl)c2)[C@@H](C)CN([C@@H](C)CO)C(=O)c2cc(NC(=O)Cc3ccccc3)ccc2O1 | inactive
O=C(COC(=O)/C=C/c1cn(-c2ccccc2)nc1-c1ccc2c(c1)OCCO2)N[C@H]1CCS(=O)(=O)C1 | inactive
CCn1c(N)c(C(N)=O)sc1=S | inactive
CCNC(=O)c1cc2c(c(-c3cccc(-c4cc5ccccc5o4)c3)n1)[C@@H](CCO)N(C(=O)NC(C)C)C2 | inactive
COc1ccc(S(=O)(=O)N(C)C[C@@H]2Oc3ccc(NC(=O)CCCN(C)C)cc3C(=O)N([C@H](C)CO)C[C@@H]2C)cc1 | inactive
C[C@H]1CN([C@@H](C)CO)C(=O)c2cccc(NC(=O)Nc3cccc4ccccc34)c2O[C@H]1CN(C)C(=O)NC1CCCCC1 | inactive
C=CCC[C@@H](Cc1ccc(F)cc1)C(=O)O[C@@H](CNC(=O)[C@H](CC=C)CC(=O)N(CCO)Cc1ccccc1)c1ccccc1 | active
COc1cc2ncnc(Oc3cccc(NC(=O)Nc4cc(C(C)(C)C(F)(F)F)on4)c3)c2cc1OC | inactive
O=C(NCC(F)(F)F)[C@@H]1c2ccccc2C(=O)N(CC23CC4CC(CC(C4)C2)C3)[C@H]1c1ccc(CO)cc1 | inactive
COC(CN(C)C(=O)c1cn(C)c2ccc(S(=O)(=O)N3CCOCC3)cc2c1=O)OC | inactive
CCN(CC)CCOc1ccc(C(=C(Cl)c2ccccc2)c2ccccc2)cc1.O=C(O)CC(O)(CC(=O)O)C(=O)O | inactive
C[C@@H]1CN([C@@H](C)CO)C(=O)c2cc(NC(=O)Nc3ccc4c(c3)OCO4)ccc2O[C@H]1CN(C)C(=O)Nc1ccc(C(F)(F)F)cc1 | inactive
COc1ccc(NC(=O)Nc2ccc3c(c2)C(=O)N([C@@H](C)CO)C[C@@H](C)[C@H](CN(C)C(=O)Nc2cccc4ccccc24)O3)cc1 | inactive
O=C(CCCCCCC(=O)Nc1ccc([C@@H]2O[C@H](CSc3ccncc3)C[C@H](c3ccccc3)O2)cc1)NO | inactive
C[C@H]1CN([C@@H](C)CO)C(=O)CCCn2cc(nn2)CO[C@@H]1CN(C)Cc1cccc2c1OCCCO2 | inactive
C[C@@H]1CN([C@H](C)CO)C(=O)c2c(c3ccccc3n2C)-c2ccccc2CO[C@H]1CN(C)Cc1ccccc1 | active
C[C@H]1CN([C@@H](C)CO)C(=O)c2cc(NC(=O)C3CC3)ccc2O[C@H]1CN(C)S(=O)(=O)c1ccc(Cl)cc1 | inactive
O=C(C[C@H]1C[C@@H]2c3cc(NC(=O)Nc4ccc(C(F)(F)F)cc4)ccc3O[C@@H]2[C@H](CO)O1)NC1CCCCC1 | inactive
C[C@H](CO)N1C[C@H](C)[C@@H](CN(C)C(=O)Nc2cccc3ccccc23)Oc2c(NC(=O)c3nc4ccccc4s3)cccc2C1=O | active
C[C@@H]1CN([C@H](C)CO[Si](C)(C)C(C)(C)C)C(=O)c2cc(NC(=O)C3CCCCC3)ccc2O[C@H]1CN(C)C(=O)c1ccc(Cl)cc1 | inactive
COc1ccc(NC(=O)Nc2ccc3c(c2)C(=O)N([C@@H](C)CO)C[C@@H](C)[C@H](CN(C)Cc2ccc(Cl)c(Cl)c2)OCCCC[C@@H](C)O3)cc1 | inactive
COc1ccc(NC(=O)N(C)C[C@H]2Oc3ccc(NS(C)(=O)=O)cc3C(=O)N([C@H](C)CO)C[C@H]2C)cc1 | inactive
COc1cccc(S(=O)(=O)N(C)C[C@H]2Oc3ncc(-c4cccc(C(=O)N(C)C)c4)cc3C(=O)N([C@@H](C)CO)C[C@@H]2C)c1 | inactive

Structure (SMILES) | cytotoxicity call
Cc1noc(C)c1NC(=O)N(C)C[C@@H]1Oc2ncc(C#Cc3ccccc3)cc2C(=O)N([C@H](C)CO)C[C@@H]1C | inactive
COc1ccc(NC(=O)Nc2ccc3c(c2)C(=O)N([C@H](C)CO)C[C@H](C)[C@H](CN(C)S(=O)(=O)c2ccccc2)OCCCC[C@H](C)O3)cc1 | inactive
C[C@@H]1CN([C@@H](C)CO)C(=O)c2cccc(NC(=O)Nc3cccc4ccccc34)c2O[C@@H]1CN(C)S(=O)(=O)c1ccc(Cl)cc1 | inactive
CCCC#Cc1cnc2c(c1)C(=O)N([C@H](C)CO)C[C@H](C)[C@H](CN(C)C(=O)c1ccc3c(c1)OCO3)O2 | inactive
C[C@H](CO)N1C[C@H](C)[C@@H](CN(C)Cc2ccc(Cl)c(Cl)c2)Oc2ccc(NC(=O)CCC(F)(F)F)cc2CC1=O | inactive
COc1ccc(CN(C)C[C@H]2OCCCC[C@H](C)Oc3ccc(NS(=O)(=O)c4ccc(OC)cc4)cc3C(=O)N([C@@H](C)CO)C[C@@H]2C)cc1 | inactive
C[C@H]1CN([C@@H](C)CO)C(=O)c2c(c3ccccc3n2C)-c2ccccc2CO[C@H]1CN(C)C(=O)c1cc(Cl)cc(Cl)c1 | inactive
Cl.Clc1ccc2c(c1)CCc1cccnc1C2=C1CCNCC1 | inactive
CO[C@H]1O[C@H](CO)[C@@H](OC(=O)Nc2ccc(Oc3ccccc3)cc2)[C@H](OC(=O)Nc2ccccc2)[C@H]1OC(=O)Nc1ccccc1 | inactive
C[C@@H]1CCCCO[C@H](CN(C)S(C)(=O)=O)[C@H](C)CN([C@@H](C)CO)C(=O)c2cc(NS(=O)(=O)c3cn(C)cn3)ccc2O1 | inactive
C[C@@H]1CN([C@@H](C)CO)C(=O)c2cccc(NC(=O)Nc3ccc(C(F)(F)F)cc3)c2O[C@H]1CN(C)C(=O)Nc1cccc2ccccc12 | inactive
COc1ccccc1C#Cc1ccc2c(c1)O[C@@H](CN(C)Cc1ccncc1)[C@H](C)CN([C@@H](C)CO)S2(=O)=O | active
COc1ccc(S(=O)(=O)Nc2ccc3c(c2)C(=O)N([C@@H](C)CO)C[C@H](C)[C@H](CN(C)S(=O)(=O)c2cn(C)cn2)OCCCC[C@@H](C)O3)cc1 | inactive
CC(=O)NC[C@H]1CN(c2ccc(N3CCN(C(=O)CO)CC3)c(F)c2)C(=O)O1 | inactive
COCC#Cc1cnc2c(c1)C(=O)N([C@@H](C)CO)C[C@@H](C)[C@@H](CN(C)C(C)=O)O2 | inactive
C[C@H](CO)N1C[C@H](C)[C@H](CN(C)C(=O)Nc2ccc(C(F)(F)F)cc2)OCCCC[C@H](C)Oc2ccc(NC(=O)C3CCCCC3)cc2C1=O | inactive
C[C@@H]1CN([C@H](C)CO)C(=O)c2cc(N(C)C)ccc2O[C@@H](C)CCCCO[C@@H]1CN(C)S(=O)(=O)c1cn(C)cn1 | inactive
O=C(O[C@@H]1O[C@@H]2COC(=O)c3cc(O)c(O)c(O)c3-c3c(cc(O)c(O)c3O)C(=O)O[C@H]2[C@H](OC(=O)c2cc(O)c(O)c(O)c2)[C@H]1OC(=O)c1cc(O)c(O)c(O)c1)c1cc(O)c(O)c(O)c1 | active
Cc1ccc(S(=O)(=O)N(C)C[C@@H]2OCCCC[C@H](C)Oc3ccc(NS(=O)(=O)c4ccc(Cl)cc4)cc3C(=O)N([C@H](C)CO)C[C@@H]2C)cc1 | inactive
CC(C)(C)S(=O)N1Cc2cc(C(=O)N3CCN(Cc4ccccc4)CC3)nc(-c3cccc(-c4cc5ccccc5o4)c3)c2[C@H]1CCO (some centres undefined) | active
C[C@@H]1CN([C@H](C)CO)C(=O)c2cc(NC(=O)Nc3ccc(C(F)(F)F)cc3)ccc2O[C@@H](C)CCCCO[C@H]1CN(C)C(=O)Nc1ccc(F)cc1 | inactive
Cc1noc(C)c1NC(=O)Nc1ccc2c(c1)C(=O)N([C@H](C)CO)C[C@H](C)[C@H](CN(C)Cc1ccc(Oc3ccccc3)cc1)O2 | inactive
C[C@@H]1CCCCO[C@H](CN(C)S(C)(=O)=O)[C@@H](C)CN([C@@H](C)CO)C(=O)c2cc(NS(=O)(=O)c3ccc(F)cc3)ccc2O1 | inactive
C[C@@H]1CN([C@@H](C)CO)C(=O)c2cc(NC(=O)Nc3ccc(C(F)(F)F)cc3)ccc2O[C@@H]1CN(C)Cc1ccc(-c2ccccc2)cc1 | active
C[C@@H]1CCCCO[C@H](CN(C)C(=O)Nc2cccc3ccccc23)[C@@H](C)CN([C@@H](C)CO)C(=O)c2cc(NS(=O)(=O)c3cn(C)cn3)ccc2O1 | inactive
C[C@@H]1CN([C@@H](C)CO)C(=O)c2cc(NC(=O)C3CCCCC3)ccc2O[C@@H](C)CCCCO[C@H]1CN(C)Cc1ccc2c(c1)OCO2 | inactive
C[C@@H]1CN([C@@H](C)CO)C(=O)c2cccc(NC(=O)Nc3ccccc3)c2O[C@H]1CN(C)Cc1ccc(-c2ccccc2)cc1 | active
